{
  "source": "the supplement of paper PMC11732987",
  "about": "“Enantioselective OTUD7B fragment discovery through chemoproteomics screening and high-throughput optimisation” (Communications Chemistry, 2025)",
  "data": [
    {"compound": "Cc1nc(NC(=O)CCl)sc1C", "experiment": "log2 ratio of Biotin-Ahx-Ub-VS probe labelling (fragment/DMSO); higher = less target engagement (more negative = stronger competition), active = hit call of the paper (q ≤ 0.05, log2 ratio ≤ -1)", "conditions": "compound concentration: 200 uM; treatment time: 3 h", "how_it_was_run": "(§1)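 Labelled DUBs from HEK293T lysate were NeutrAvidin-enriched, digested with LysC and trypsin, and run by diaPASEF LC-MS/MS. Before that, each 495 µg sample in Tris/CHAPS/IGEPAL buffer with protease inhibitors was treated in triplicate with fragment at 200 µM or vehicle for 3 h, then with Biotin-Ahx-Ub-VS at 0.5 µM final for 1 h. Values are average log2 ratios of fragment over vehicle by unpaired t-test, based on global-median-normalised Spectronaut label-free quantities from proteins with ≥2 unique peptides.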", "values": [
      {"target": "YOD1 (UniProt Q5VVQ6)", "log2 ratio of Biotin-Ahx-Ub-VS probe labelling": "0.241 (inactive)"},
      {"target": "UCHL5 (UniProt Q9Y5K5)", "log2 ratio of Biotin-Ahx-Ub-VS probe labelling": "-0.292 (inactive)"},
      {"target": "UniProt Q9P2H5", "log2 ratio of Biotin-Ahx-Ub-VS probe labelling": "-0.0782 (inactive)"},
      {"target": "USP19 (UniProt O94966)", "log2 ratio of Biotin-Ahx-Ub-VS probe labelling": "-0.171 (inactive)"},
      {"target": "OTUD6B (UniProt Q8N6M0)", "log2 ratio of Biotin-Ahx-Ub-VS probe labelling": "-0.338 (inactive)"},
      {"target": "USP24 (UniProt Q9UPU5)", "log2 ratio of Biotin-Ahx-Ub-VS probe labelling": "-0.319 (inactive)"},
      {"target": "UniProt Q9UGI0", "log2 ratio of Biotin-Ahx-Ub-VS probe labelling": "-0.47 (inactive)"},
      {"target": "USP36 (UniProt Q9P275)", "sequence (Q9P275 whole entry)": "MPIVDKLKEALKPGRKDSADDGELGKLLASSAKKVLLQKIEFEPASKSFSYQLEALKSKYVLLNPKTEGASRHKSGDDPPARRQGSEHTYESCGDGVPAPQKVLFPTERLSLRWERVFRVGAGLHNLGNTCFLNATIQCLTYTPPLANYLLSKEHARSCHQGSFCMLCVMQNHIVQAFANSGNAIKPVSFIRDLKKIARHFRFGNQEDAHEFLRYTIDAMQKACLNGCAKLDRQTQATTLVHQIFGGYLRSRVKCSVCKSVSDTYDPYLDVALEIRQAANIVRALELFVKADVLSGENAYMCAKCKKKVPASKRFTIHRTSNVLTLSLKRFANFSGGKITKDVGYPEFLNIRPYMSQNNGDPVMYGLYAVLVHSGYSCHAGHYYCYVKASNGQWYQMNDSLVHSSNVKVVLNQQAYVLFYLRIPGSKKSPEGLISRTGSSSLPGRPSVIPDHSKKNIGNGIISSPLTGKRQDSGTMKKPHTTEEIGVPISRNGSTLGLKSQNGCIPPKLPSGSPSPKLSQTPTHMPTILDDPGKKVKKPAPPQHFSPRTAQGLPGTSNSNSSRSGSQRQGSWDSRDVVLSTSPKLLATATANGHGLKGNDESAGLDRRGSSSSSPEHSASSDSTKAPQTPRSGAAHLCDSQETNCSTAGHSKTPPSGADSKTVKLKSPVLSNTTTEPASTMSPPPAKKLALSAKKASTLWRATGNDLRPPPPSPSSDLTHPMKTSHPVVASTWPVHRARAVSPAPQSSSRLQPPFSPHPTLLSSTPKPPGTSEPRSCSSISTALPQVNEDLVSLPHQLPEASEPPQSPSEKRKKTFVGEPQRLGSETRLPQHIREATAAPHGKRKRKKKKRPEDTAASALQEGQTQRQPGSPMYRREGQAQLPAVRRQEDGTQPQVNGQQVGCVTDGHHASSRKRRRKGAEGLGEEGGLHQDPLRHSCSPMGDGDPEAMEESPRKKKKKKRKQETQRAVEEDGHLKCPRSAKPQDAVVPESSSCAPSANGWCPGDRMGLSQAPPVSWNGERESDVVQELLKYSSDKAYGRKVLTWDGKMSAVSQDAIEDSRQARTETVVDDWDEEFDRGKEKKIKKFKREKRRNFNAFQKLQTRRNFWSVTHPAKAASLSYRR", "log2 ratio of Biotin-Ahx-Ub-VS probe labelling": "-0.166 (inactive)"},
      {"target": "USP10 (UniProt Q14694)", "sequence (Q14694 whole entry)": "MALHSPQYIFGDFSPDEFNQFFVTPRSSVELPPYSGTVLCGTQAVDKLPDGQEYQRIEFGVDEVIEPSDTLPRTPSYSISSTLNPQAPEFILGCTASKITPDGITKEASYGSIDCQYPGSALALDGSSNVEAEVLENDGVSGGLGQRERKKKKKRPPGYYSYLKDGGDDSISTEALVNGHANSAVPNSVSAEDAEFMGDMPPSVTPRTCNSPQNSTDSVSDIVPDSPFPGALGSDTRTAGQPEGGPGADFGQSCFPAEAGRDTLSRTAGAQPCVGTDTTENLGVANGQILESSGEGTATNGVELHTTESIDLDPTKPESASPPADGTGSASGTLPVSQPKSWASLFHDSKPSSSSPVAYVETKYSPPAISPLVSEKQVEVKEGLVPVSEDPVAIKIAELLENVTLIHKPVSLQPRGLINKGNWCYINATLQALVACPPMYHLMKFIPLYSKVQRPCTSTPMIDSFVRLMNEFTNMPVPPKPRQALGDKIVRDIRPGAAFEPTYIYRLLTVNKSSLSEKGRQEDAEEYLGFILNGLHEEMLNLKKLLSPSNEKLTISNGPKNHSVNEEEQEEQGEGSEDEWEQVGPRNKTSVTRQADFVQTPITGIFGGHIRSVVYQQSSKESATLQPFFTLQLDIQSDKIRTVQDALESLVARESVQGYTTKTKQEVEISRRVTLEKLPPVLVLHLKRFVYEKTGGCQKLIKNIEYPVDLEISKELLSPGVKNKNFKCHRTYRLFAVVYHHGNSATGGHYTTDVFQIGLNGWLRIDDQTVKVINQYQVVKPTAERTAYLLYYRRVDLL", "log2 ratio of Biotin-Ahx-Ub-VS probe labelling": "-0.0878 (inactive)"},
      {"target": "USP47 (UniProt Q96K76)", "sequence (Q96K76 whole entry)": "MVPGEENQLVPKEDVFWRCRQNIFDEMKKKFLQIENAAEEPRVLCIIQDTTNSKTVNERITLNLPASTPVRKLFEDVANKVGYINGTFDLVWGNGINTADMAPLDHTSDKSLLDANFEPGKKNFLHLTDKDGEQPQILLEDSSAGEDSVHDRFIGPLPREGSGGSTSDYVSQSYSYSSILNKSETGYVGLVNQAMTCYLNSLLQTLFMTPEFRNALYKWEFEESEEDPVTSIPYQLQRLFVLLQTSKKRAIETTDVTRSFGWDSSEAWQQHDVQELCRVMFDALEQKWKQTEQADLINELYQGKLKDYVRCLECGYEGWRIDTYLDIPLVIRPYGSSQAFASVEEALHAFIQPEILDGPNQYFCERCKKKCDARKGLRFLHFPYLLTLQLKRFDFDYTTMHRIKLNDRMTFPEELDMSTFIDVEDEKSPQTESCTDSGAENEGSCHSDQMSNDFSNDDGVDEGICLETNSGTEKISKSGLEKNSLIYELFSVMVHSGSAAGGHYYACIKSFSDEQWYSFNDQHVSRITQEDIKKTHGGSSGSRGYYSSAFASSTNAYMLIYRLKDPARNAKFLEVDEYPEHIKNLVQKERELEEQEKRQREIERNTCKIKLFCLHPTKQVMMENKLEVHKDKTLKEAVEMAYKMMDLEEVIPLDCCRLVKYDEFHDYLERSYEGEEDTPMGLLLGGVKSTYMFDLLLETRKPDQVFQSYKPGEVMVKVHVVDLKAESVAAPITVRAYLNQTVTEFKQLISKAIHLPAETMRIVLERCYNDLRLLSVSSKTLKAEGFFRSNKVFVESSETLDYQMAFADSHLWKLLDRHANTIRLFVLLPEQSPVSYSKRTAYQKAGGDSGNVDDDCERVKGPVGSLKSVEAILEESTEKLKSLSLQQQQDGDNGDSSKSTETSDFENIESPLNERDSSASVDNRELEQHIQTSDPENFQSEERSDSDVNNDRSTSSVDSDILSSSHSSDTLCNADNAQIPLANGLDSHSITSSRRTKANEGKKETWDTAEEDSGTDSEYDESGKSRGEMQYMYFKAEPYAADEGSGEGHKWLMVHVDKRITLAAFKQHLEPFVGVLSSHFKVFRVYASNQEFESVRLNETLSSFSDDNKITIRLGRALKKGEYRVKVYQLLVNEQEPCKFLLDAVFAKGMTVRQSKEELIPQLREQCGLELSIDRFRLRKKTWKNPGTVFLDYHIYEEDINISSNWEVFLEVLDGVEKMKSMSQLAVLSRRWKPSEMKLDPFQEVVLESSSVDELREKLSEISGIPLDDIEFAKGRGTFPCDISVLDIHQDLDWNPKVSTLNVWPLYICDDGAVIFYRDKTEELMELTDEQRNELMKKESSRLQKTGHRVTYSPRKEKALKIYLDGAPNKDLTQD", "log2 ratio of Biotin-Ahx-Ub-VS probe labelling": "-0.108 (inactive)"},
      {"target": "USP5 (UniProt P45974)", "log2 ratio of Biotin-Ahx-Ub-VS probe labelling": "0.0301 (inactive)"},
      {"target": "USP28 (UniProt Q96RU2)", "log2 ratio of Biotin-Ahx-Ub-VS probe labelling": "-0.857 (inactive)"},
      {"target": "USP46 (UniProt P62068)", "log2 ratio of Biotin-Ahx-Ub-VS probe labelling": "-0.0696 (inactive)"},
      {"target": "USP8 (UniProt P40818)", "log2 ratio of Biotin-Ahx-Ub-VS probe labelling": "-0.125 (inactive)"},
      {"target": "UCHL1 (UniProt P09936)", "log2 ratio of Biotin-Ahx-Ub-VS probe labelling": "-1.21 (active)"},
      {"target": "UniProt Q8TE49", "log2 ratio of Biotin-Ahx-Ub-VS probe labelling": "-0.452 (inactive)"},
      {"target": "USP16 (UniProt Q9Y5T5)", "log2 ratio of Biotin-Ahx-Ub-VS probe labelling": "-0.0917 (inactive)"},
      {"target": "OTUD5 (UniProt Q96G74)", "sequence (Q96G74 whole entry)": "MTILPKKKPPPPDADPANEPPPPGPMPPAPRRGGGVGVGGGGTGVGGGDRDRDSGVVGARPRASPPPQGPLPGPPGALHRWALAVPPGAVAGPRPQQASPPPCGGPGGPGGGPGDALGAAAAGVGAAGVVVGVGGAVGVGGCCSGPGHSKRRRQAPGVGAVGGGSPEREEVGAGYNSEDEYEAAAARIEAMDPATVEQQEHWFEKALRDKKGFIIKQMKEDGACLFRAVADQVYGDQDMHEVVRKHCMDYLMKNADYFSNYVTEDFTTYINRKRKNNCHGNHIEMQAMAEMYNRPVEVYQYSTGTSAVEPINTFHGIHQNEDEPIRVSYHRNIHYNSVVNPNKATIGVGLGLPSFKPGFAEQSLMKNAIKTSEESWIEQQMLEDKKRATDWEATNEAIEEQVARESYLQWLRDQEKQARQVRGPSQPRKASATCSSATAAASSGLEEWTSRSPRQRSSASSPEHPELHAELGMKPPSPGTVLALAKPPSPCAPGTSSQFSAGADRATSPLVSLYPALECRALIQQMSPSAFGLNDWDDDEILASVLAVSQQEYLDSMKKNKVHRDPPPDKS", "log2 ratio of Biotin-Ahx-Ub-VS probe labelling": "-0.315 (inactive)"},
      {"target": "PSMD7 (UniProt P51665)", "log2 ratio of Biotin-Ahx-Ub-VS probe labelling": "0.0653 (inactive)"},
      {"target": "USP22 (UniProt Q9UPT9)", "log2 ratio of Biotin-Ahx-Ub-VS probe labelling": "-0.117 (inactive)"},
      {"target": "COPS5 (UniProt Q92905)", "log2 ratio of Biotin-Ahx-Ub-VS probe labelling": "-0.00505 (inactive)"},
      {"target": "USP48 (UniProt Q86UV5)", "log2 ratio of Biotin-Ahx-Ub-VS probe labelling": "-0.179 (inactive)"},
      {"target": "OTUD7B (UniProt Q6GQQ9)", "log2 ratio of Biotin-Ahx-Ub-VS probe labelling": "-0.151 (inactive)"},
      {"target": "OTUD4 (UniProt Q01804)", "sequence (Q01804 whole entry)": "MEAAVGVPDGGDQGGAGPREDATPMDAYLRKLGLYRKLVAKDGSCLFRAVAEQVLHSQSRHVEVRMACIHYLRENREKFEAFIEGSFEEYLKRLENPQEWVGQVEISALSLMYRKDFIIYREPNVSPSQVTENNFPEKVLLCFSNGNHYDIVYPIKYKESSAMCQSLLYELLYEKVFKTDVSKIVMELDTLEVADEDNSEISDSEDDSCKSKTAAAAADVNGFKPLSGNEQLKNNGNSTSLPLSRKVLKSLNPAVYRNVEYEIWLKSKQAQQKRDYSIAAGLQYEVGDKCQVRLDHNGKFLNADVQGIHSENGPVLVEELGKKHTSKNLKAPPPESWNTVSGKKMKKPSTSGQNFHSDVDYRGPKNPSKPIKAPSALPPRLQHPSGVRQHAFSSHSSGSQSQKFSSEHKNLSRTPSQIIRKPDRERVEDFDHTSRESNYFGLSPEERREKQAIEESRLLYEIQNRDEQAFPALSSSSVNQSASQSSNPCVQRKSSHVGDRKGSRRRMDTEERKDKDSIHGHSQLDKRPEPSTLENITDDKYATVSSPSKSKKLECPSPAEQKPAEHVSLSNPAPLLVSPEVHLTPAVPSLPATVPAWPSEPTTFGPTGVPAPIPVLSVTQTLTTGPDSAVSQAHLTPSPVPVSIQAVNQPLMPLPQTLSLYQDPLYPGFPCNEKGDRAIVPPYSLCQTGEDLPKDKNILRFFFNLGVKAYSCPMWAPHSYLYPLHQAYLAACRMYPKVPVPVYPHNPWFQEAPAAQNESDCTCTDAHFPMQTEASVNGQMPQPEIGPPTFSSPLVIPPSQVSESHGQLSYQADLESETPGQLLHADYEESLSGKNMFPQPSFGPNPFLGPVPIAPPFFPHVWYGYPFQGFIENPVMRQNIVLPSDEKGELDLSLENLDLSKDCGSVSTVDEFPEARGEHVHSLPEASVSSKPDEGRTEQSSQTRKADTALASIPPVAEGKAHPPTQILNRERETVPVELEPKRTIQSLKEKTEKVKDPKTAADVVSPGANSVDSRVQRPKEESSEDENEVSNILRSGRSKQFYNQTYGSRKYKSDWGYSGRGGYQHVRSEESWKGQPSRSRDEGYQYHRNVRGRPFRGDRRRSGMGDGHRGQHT", "log2 ratio of Biotin-Ahx-Ub-VS probe labelling": "-0.136 (inactive)"}
    ]},
    {"compound": "Cc1nnc(NC(=O)CCl)s1", "experiment": "log2 ratio of Biotin-Ahx-Ub-VS probe labelling (fragment/DMSO); higher = less target engagement (more negative = stronger competition), active = hit call of the paper (q ≤ 0.05, log2 ratio ≤ -1)", "conditions": "compound concentration: 200 uM; treatment time: 3 h", "how_it_was_run": "as §1", "values": [
      {"target": "YOD1 (UniProt Q5VVQ6)", "log2 ratio of Biotin-Ahx-Ub-VS probe labelling": "-0.155 (inactive)"},
      {"target": "UCHL5 (UniProt Q9Y5K5)", "log2 ratio of Biotin-Ahx-Ub-VS probe labelling": "-0.0414 (inactive)"},
      {"target": "UniProt Q9P2H5", "log2 ratio of Biotin-Ahx-Ub-VS probe labelling": "-0.183 (inactive)"},
      {"target": "USP19 (UniProt O94966)", "log2 ratio of Biotin-Ahx-Ub-VS probe labelling": "-0.607 (inactive)"},
      {"target": "OTUD6B (UniProt Q8N6M0)", "log2 ratio of Biotin-Ahx-Ub-VS probe labelling": "-0.283 (inactive)"},
      {"target": "USP24 (UniProt Q9UPU5)", "log2 ratio of Biotin-Ahx-Ub-VS probe labelling": "-0.639 (inactive)"},
      {"target": "UniProt Q9UGI0", "log2 ratio of Biotin-Ahx-Ub-VS probe labelling": "-0.661 (inactive)"},
      {"target": "USP36 (UniProt Q9P275)", "log2 ratio of Biotin-Ahx-Ub-VS probe labelling": "-0.233 (inactive)"},
      {"target": "USP10 (UniProt Q14694)", "log2 ratio of Biotin-Ahx-Ub-VS probe labelling": "-0.256 (inactive)"},
      {"target": "USP47 (UniProt Q96K76)", "log2 ratio of Biotin-Ahx-Ub-VS probe labelling": "-0.366 (inactive)"},
      {"target": "USP5 (UniProt P45974)", "log2 ratio of Biotin-Ahx-Ub-VS probe labelling": "-0.648 (inactive)"},
      {"target": "USP28 (UniProt Q96RU2)", "log2 ratio of Biotin-Ahx-Ub-VS probe labelling": "-0.957 (inactive)"},
      {"target": "USP46 (UniProt P62068)", "log2 ratio of Biotin-Ahx-Ub-VS probe labelling": "-0.323 (inactive)"},
      {"target": "USP8 (UniProt P40818)", "log2 ratio of Biotin-Ahx-Ub-VS probe labelling": "-0.197 (inactive)"},
      {"target": "UCHL1 (UniProt P09936)", "log2 ratio of Biotin-Ahx-Ub-VS probe labelling": "-1.48 (active)"},
      {"target": "UniProt Q8TE49", "log2 ratio of Biotin-Ahx-Ub-VS probe labelling": "-0.537 (inactive)"},
      {"target": "USP16 (UniProt Q9Y5T5)", "log2 ratio of Biotin-Ahx-Ub-VS probe labelling": "-0.476 (inactive)"},
      {"target": "OTUD5 (UniProt Q96G74)", "log2 ratio of Biotin-Ahx-Ub-VS probe labelling": "-0.685 (inactive)"},
      {"target": "PSMD7 (UniProt P51665)", "log2 ratio of Biotin-Ahx-Ub-VS probe labelling": "-0.0837 (inactive)"},
      {"target": "USP22 (UniProt Q9UPT9)", "log2 ratio of Biotin-Ahx-Ub-VS probe labelling": "0.0632 (inactive)"},
      {"target": "COPS5 (UniProt Q92905)", "log2 ratio of Biotin-Ahx-Ub-VS probe labelling": "-0.0303 (inactive)"},
      {"target": "USP48 (UniProt Q86UV5)", "log2 ratio of Biotin-Ahx-Ub-VS probe labelling": "-0.251 (inactive)"},
      {"target": "OTUD7B (UniProt Q6GQQ9)", "log2 ratio of Biotin-Ahx-Ub-VS probe labelling": "-0.187 (inactive)"},
      {"target": "OTUD4 (UniProt Q01804)", "log2 ratio of Biotin-Ahx-Ub-VS probe labelling": "0.02 (inactive)"}
    ]}
  ]
}
